Our source for the growth values is PubChem BioAssay (NCI).

Each structure is given as a SMILES string. The panel holds about 83,000 compounds, 20% with a hit somewhere; the sample as a whole holds those more often.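 Interpretation: 100, growth as untreated; towards 0, rising growth inhibition; 0, no net growth; 0 to -100, cell death. Compounds scoring below 10 were considered active.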 Values without a mark were called inactive. Calls of active or inactive are those of the source.

Common to all, as to experiment: NCI-60 one-dose screen, 48 h (100 = growth as untreated, 0 = no growth, -100 = all killed)
The subject of assay [1] is HT29 colon. The conditions noted are these: 10 µM unless noted.
Assay [2] deals with SNB-19 CNS. The conditions noted are these: 10 µM unless noted.
Assay [3] deals with U251 CNS. Particulars: 10 µM unless noted.
The test system of assay [4] is PC-3 prostate. The conditions noted are these: 10 µM unless noted.
The test system of assay [5] is SK-MEL-5 melanoma. Particulars: 10 µM unless noted.
For assay [6], the system named is UACC-62 melanoma. The conditions noted are these: 10 µM unless noted.
Assay [7] concerns LOX IMVI melanoma. The conditions noted are these: 10 µM unless noted.
In assay [8] the test system is SK-MEL-28 melanoma. The conditions noted are these: 10 µM.
For assay [9], the system named is SK-MEL-2 melanoma. Particulars: 10 µM unless noted.
The test system of assay [10] is SN12C renal. The conditions noted are these: 10 µM unless noted.
Assay [11] has as its system UO-31 renal. The conditions noted are these: 10 µM unless noted.
Assay [12] has as its system TK-10 renal. The conditions noted are these: 10 µM unless noted.
The test system of assay [13] is ACHN renal. Particulars: 10 µM unless noted.
Assay [14] has as its system CAKI-1 renal. The conditions noted are these: 10 µM unless noted.
Assay [15] relates to A498 renal. The conditions noted are these: 10 µM unless noted.
For assay [16], the system named is MOLT-4 leukemia. The conditions noted are these: 10 µM unless noted.
Assay [17] concerns SR leukemia. The conditions noted are these: 10 µM unless noted.
The subject of assay [18] is CCRF-CEM leukemia. The conditions noted are these: 10 µM unless noted.
Assay [19] deals with SNB-75 CNS. Particulars: 10 µM unless noted.
In assay [20] the test system is EKVX NSCLC. Particulars: 10 µM unless noted.

For `Cc1sc2ncnc(Sc3nc4ccccc4[nH]3)c2c1C`, the growth is -64.4% (active) in assay [1]; -21.7% (active) in assay [2]; -80.9% (active) in assay [3]; -43.3% (active) in [4]; -96.9% (active) in [5]; -91.8% (active) in assay [6]. Also, the growth was -80% (active) in assay [7]; -92.5% (active) in assay [8]; -81.6% (active) in [9]; 25% in [10]; -86.2% (active) in assay [11]; -87.2% (active) in assay [12]. Also, the growth is -82.7% (active) in [13]; -68.6% (active) in assay [14]; 24.5% in assay [15]; -48.4% (active) in assay [16]; -17.3% (active) in assay [17].

With `CCOC(=O)c1cnc2c(C)cccc2c1Nc1ccc(C(C)=O)cc1`, the growth in assay [1] is -67.4% (active); in [2] it was 40.6%; in assay [3], -81.3% (active); in [4], 12.4%; in assay [5], -91.8% (active); in assay [6] it was 12.3%. The growth in assay [7] was -88.5% (active); in assay [8], -93% (active); in [9], -76.2% (active); in assay [10], 29.9%; in [11] it was 13.3%; in assay [12], 10.7%. In addition, the growth was 17.7% in assay [13]; 12% in [14]; 46.5% in assay [15]; 1.73% (active) in assay [18]; -4.17% (active) in [16]; -28.5% (active) in [17].

For the compound `CCOC(=O)C1=C(C)N=c2s/c(=C\c3ccccc3O)c(=O)n2C1c1ccc(OC)c2ccccc12` (stereo unspecified), the growth in assay [1] was -52.2% (active); in [2], 58.1%; in [3], -68.6% (active); in assay [4], 22.9%; in assay [5], -98.1% (active); in assay [6], -85.4% (active). Further, the growth in assay [7] is -85.6% (active); in assay [8] it was -96.2% (active); in assay [9] it was -75.5% (active); in assay [10], 47.3%; in assay [11] it was -18.3% (active); in assay [12], 10.8%. The growth in assay [13] is 33.5%; in [14], -11.4% (active); in [15], 17.6%; in assay [18], 2.51% (active); in assay [16], -9.58% (active); in assay [17] it was -18.4% (active).

Take `O=c1oc2ccc(-c3ccc(F)cc3F)cc2c(=O)n1-c1ccc(Cl)c(C(F)(F)F)c1`: the growth in assay [1] was 53.1%; in [19], 6.37% (active); in [3], 6.46% (active); in assay [4], 5.88% (active); in assay [5] it was -69.6% (active); in [6] it was 0.294% (active). Also, the growth in assay [7] was 32.1%; in [8], 20.3%; in assay [20], 55.4%; in assay [10], 11.2%; in assay [11], 75.6%; in assay [12] it was 15.8%. The growth in [13] was 18.2%; in assay [14], -8.76% (active); in assay [15], -43.5% (active); in assay [16], 6.67% (active).

Turning to `COc1ccc(C2C3=C(COC3=O)N(CCO)c3cc4c(cc32)OCCO4)cc1` (stereo unspecified), the growth in assay [1] is 50.7%; in assay [19], 60.4%; in assay [3], 87%; in assay [4] it was 72.9%; in assay [5] it was 60.8%; in assay [6], 72.4%. Also, the growth was 77.4% in assay [7]; 95% in assay [9]; 121% in assay [20]; 95.4% in assay [10]; 101% in [11]; 91.6% in assay [12]. For the same compound, the growth is 96.5% in assay [13]; 80.8% in [14]; 93.7% in assay [15]; 89.3% in assay [18]; 81.9% in assay [16]; 31.6% in assay [17].

Regarding `CCCCCCCCCCOC(=O)c1ccccc1C(=O)OCCCC`, the growth in assay [1] was 105%; in assay [19] it was 81.9%; in [3], 101%; in assay [4], 90.4%; in [7], 102%; in [8] it was 119%. In addition, the growth is 111% in assay [9]; 81.3% in [11]; 108% in assay [12]; 121% in assay [15]; 103% in assay [18]; 95.4% in assay [16]. The growth in [17] was 100%.

As to `O=c1oc2ccc(I)cc2c(=O)n1-c1ccc(F)cc1F`, the growth in assay [1] was 107%; in assay [2], 14.7%; in assay [3] it was 8.66% (active); in assay [4], 3.58% (active); in assay [6] it was 0.781% (active); in assay [7] it was 11.4%. Further, the growth is 18.9% in assay [8]; -17.3% (active) in [9]; 59.2% in assay [20]; 10.9% in [10]; 7.61% (active) in [11]; 11.6% in assay [12]. For the same compound, the growth in assay [13] is 19.6%; in [14], -17.5% (active); in assay [15], -43.9% (active); in [18], 17.2%; in [16], 13.8%.

On to `CC[C@]1(O)C[C@@H]2CN(CCc3c([nH]c4ccccc34)[C@@](C(=O)OC)(c3cc4c(cc3OC)N(C)[C@H]3[C@@](O)(C(=O)OC)[C@H](OC(=O)CCCBr)[C@]5(CC)C=CCN6CC[C@]43[C@@H]65)C2)C1`, for which the growth is 4.86% (active) in assay [1]; 28.8% in assay [2]; 13.5% in assay [3]; 20.1% in assay [4]; -42.8% (active) in assay [5]; 34.8% in assay [6]. Moreover, the growth in assay [7] is 8.02% (active); in [8] it was 67.3%; in assay [9], 13.6%; in assay [20], 31%; in [10], 23.9%; in [11], 37.7%. The growth in [12] is 46.5%; in assay [13], 28.2%; in assay [14] it was 9.84% (active); in [15], -1.7% (active); in assay [18], 6.76% (active); in assay [16], 17.3%.

Regarding `O=C(Cc1ccccc1)NC(c1ccc(Cl)cc1)c1c(O)ccc2ccccc12` (stereo unspecified), the growth in assay [1] is 12.8%; in assay [2], 20.8%; in [3], 1.3% (active); in assay [4] it was 3.12% (active); in assay [5], -49.5% (active); in assay [6], 5.84% (active). In addition, the growth in [7] is 10.4%; in assay [8] it was 36.6%; in [10], 14.9%; in assay [11] it was -7.48% (active); in assay [12], 17.1%; in assay [14], 4.37% (active). The growth in [15] is 32.8%; in assay [18], 13.4%; in assay [16], 9.11% (active); in [17] it was 4.83% (active).
